In PubChem BioAssay AID1159580 (chemical genetic matrix, 2015):
Where “and” joins values, the source holds several entries; their conditions need not be identical. Equal entries are not always repeated. Screen size: about 5,500 compounds; about 2,000 (36%) were called active. About 18% were inconclusive and are not listed. Cut-off read from the data, not from the text of the source: active = normalized growth mostly below about 0.91 (no sharp cut-off); inconclusive = no clear call, values can overlap the other calls; inactive = mostly above about 0.92. The list shows a part of the results.

Assay: chemical genetic growth profiling, strain panel (AID 1159580);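 note: tested at 20 µM; growth read once vehicle control cultures reached saturation at 30 °C; 1 = growth at the plate median or of vehicle wells; lower values mean less growth of the strain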
Conditions: growth OD

Measured: normalized growth

COc1ccc2c(c1OC)OC[C@@H](c1ccc(OC)c(OC)c1OC)C2
inactive: S. cerevisiae deletion strains, locus YAL013W, strain DEP1, hits give low values 1.01 | S. cerevisiae deletion strains, locus YBR021W, strain FUR4, hits give low values 0.972 | S. cerevisiae deletion strains, locus YBR229C, strain ROT2, hits give low values 1 | S. cerevisiae deletion strains, locus YCL029C, strain bik1, hits give low values 1.01 | S. cerevisiae deletion strains, locus YDL035C, strain GPR1, hits give low values 1.01 | S. cerevisiae deletion strains, locus YDL074C, strain BRE1, hits give low values 0.999 | S. cerevisiae deletion strains, locus YDL101C, strain DUN1, hits give low values 1.01 | S. cerevisiae deletion strains, locus YDL134C, strain PPH21, hits give low values 0.999 | S. cerevisiae deletion strains, locus YDL185W, strain tfp1, hits give low values 1.02 | S. cerevisiae deletion strains, locus YDL192W, strain arf1, hits give low values 1.01 | S. cerevisiae deletion strains, locus YDR101C, strain arx1, hits give low values 1 | S. cerevisiae deletion strains, locus YDR162C, strain NBP2, hits give low values 1 | S. cerevisiae deletion strains, locus YDR318W, strain mcm21, hits give low values 1.03 | S. cerevisiae deletion strains, locus YDR388W, hits give low values 1.01 | S. cerevisiae deletion strains, locus YDR502C, strain sam2, hits give low values 0.996 | S. cerevisiae deletion strains, locus YEL061C, strain CIN8, hits give low values 1.01 | S. cerevisiae deletion strains, locus YER110C, hits give low values 1 | S. cerevisiae deletion strains, locus YER155C, strain BEM2, hits give low values 1.01 | S. cerevisiae deletion strains, locus YER167W, strain BCK2, hits give low values 1.03 | S. cerevisiae deletion strains, locus YGL078C, strain dbp3, hits give low values 1 | S. cerevisiae deletion strains, locus YGL086W, strain mad1, hits give low values 0.994 | S. cerevisiae deletion strains, locus YGL248W, strain PDE1, hits give low values 1.01 | S. cerevisiae deletion strains, locus YGR078C, strain PAC10, hits give low values 0.998 | S. cerevisiae deletion strains, locus YGR135W, strain pre9, hits give low values 0.999 | S. cerevisiae deletion strains, locus YGR252W, strain gcn5, hits give low values 0.976 | S. cerevisiae deletion strains, locus YHR030C, strain SLT2, hits give low values 1.02 and 1.03 | S. cerevisiae deletion strains, locus YHR079C, strain IRE1 (second series), hits give low values 1.01 | S. cerevisiae deletion strains, locus YHR079C, strain IRE1, hits give low values 1.02 | S. cerevisiae deletion strains, locus YHR094C, strain hxt1, hits give low values 1.01 | S. cerevisiae deletion strains, locus YHR129C, strain ARP1, hits give low values 1.02 | S. cerevisiae deletion strains, locus YHR200W, strain rpn10, hits give low values 1.01 | S. cerevisiae deletion strains, locus YIL066C, strain RNR3, hits give low values 1.01 | S. cerevisiae deletion strains, locus YIL073C, strain SPO22, hits give low values 1.03 | S. cerevisiae deletion strains, locus YIL125W, strain kgd1, hits give low values 1 | S. cerevisiae deletion strains, locus YIR030C, strain dcg1, hits give low values 1.01 | S. cerevisiae deletion strains, locus YJL095W, strain BCK1, hits give low values 0.998 and 1.04 | S. cerevisiae deletion strains, locus YJL134W, strain LCB3, hits give low values 1.01 | S. cerevisiae deletion strains, locus YJL168C, strain set2, hits give low values 1.01 | S. cerevisiae deletion strains, locus YJL187C, strain SWE1 (second series), hits give low values 1 | S. cerevisiae deletion strains, locus YJR043C, strain POL32, hits give low values 1.02 | S. cerevisiae deletion strains, locus YJR066W, strain TOR1, hits give low values 0.983 | S. cerevisiae deletion strains, locus YKL009W, strain mrt4, hits give low values 1.01 | S. cerevisiae deletion strains, locus YKL068W, hits give low values 1 | S. cerevisiae deletion strains, locus YKL085W, strain MDH1 (second series), hits give low values 0.993 | S. cerevisiae deletion strains, locus YKL085W, strain MDH1, hits give low values 0.993 | S. cerevisiae deletion strains, locus YKL190W, strain CNB1, hits give low values 1.01 | S. cerevisiae deletion strains, locus YKR001C, strain vps1, hits give low values 1 | S. cerevisiae deletion strains, locus YLR039C, strain RIC1, hits give low values 1.13 | S. cerevisiae deletion strains, locus YLR058C, strain SHM2, hits give low values 1 | S. cerevisiae deletion strains, locus YLR102C, strain apc9, hits give low values 1.02 | S. cerevisiae deletion strains, locus YLR113W, strain HOG1, hits give low values 0.939 | S. cerevisiae deletion strains, locus YLR262C, strain YPT6, hits give low values 1.14 | S. cerevisiae deletion strains, locus YLR268W, strain sec22, hits give low values 0.996 | S. cerevisiae deletion strains, locus YLR330W, strain CHS5, hits give low values 1.01 | S. cerevisiae deletion strains, locus YLR342W, strain FKS1 (second series), hits give low values 1.04 | S. cerevisiae deletion strains, locus YLR371W, strain rom2, hits give low values 1.01 | S. cerevisiae deletion strains, locus YLR418C, strain cdc73, hits give low values 0.988 | S. cerevisiae deletion strains, locus YML016C, strain PPZ1, hits give low values 1.02 | S. cerevisiae deletion strains, locus YML032C, strain rad52, hits give low values 1.02 | S. cerevisiae deletion strains, locus YML124C, strain tub3, hits give low values 1 | S. cerevisiae deletion strains, locus YMR078C, strain ctf18, hits give low values 1 | S. cerevisiae deletion strains, locus YMR223W, strain ubp8, hits give low values 0.999 | S. cerevisiae deletion strains, locus YMR263W, strain SAP30, hits give low values 0.996 | S. cerevisiae deletion strains, locus YMR307W, strain GAS1, hits give low values 0.927 | S. cerevisiae deletion strains, locus YNL067W, strain RPL9B, hits give low values 1.01 | S. cerevisiae deletion strains, locus YNL183C, strain NPR1, hits give low values 0.97 | S. cerevisiae deletion strains, locus YNL233W, strain BNI4, hits give low values 0.997 | S. cerevisiae deletion strains, locus YNL250W, strain rad50, hits give low values 0.998 | S. cerevisiae deletion strains, locus YNL271C, strain bni1, hits give low values 0.999 | S. cerevisiae deletion strains, locus YNL298W, strain CLA4, hits give low values 0.998 | S. cerevisiae deletion strains, locus YNL307C, strain MCK1, hits give low values 1.04 | S. cerevisiae deletion strains, locus YNL322C, strain KRE1, hits give low values 1.01 | S. cerevisiae deletion strains, locus YNR052C, strain pop2, hits give low values 1.02 | S. cerevisiae deletion strains, locus YOL012C, strain htz1 1.06 | S. cerevisiae deletion strains, locus YOL147C, strain pex11, hits give low values 1 | S. cerevisiae deletion strains, locus YOR061W, strain CKA2, hits give low values 1.01 | S. cerevisiae deletion strains, locus YOR069W, strain VPS5, hits give low values 1.01 | S. cerevisiae deletion strains, locus YOR136W, strain idh2, hits give low values 1.01 | S. cerevisiae deletion strains, locus YOR144C, strain elg1, hits give low values 1 | S. cerevisiae deletion strains, locus YOR184W, strain ser1, hits give low values 0.976 | S. cerevisiae deletion strains, locus YOR231W, strain MKK1, hits give low values 1.06 | S. cerevisiae deletion strains, locus YOR316C, strain cot1, hits give low values 1.01 | S. cerevisiae deletion strains, locus YPL241C, strain CIN2, hits give low values 1.01 | S. cerevisiae deletion strains, locus YPL256C, strain CLN2, hits give low values 1.06 | S. cerevisiae deletion strains, locus YPR119W, strain clb2, hits give low values 1 | S. cerevisiae deletion strains, locus YPR141C, strain kar3, hits give low values 1.02 | S. cerevisiae deletion strains, locus YPR163C, strain tif3, hits give low values 1.01 | S. cerevisiae deletion strains, locus YPR167C, strain met16, hits give low values 1.01 | S. cerevisiae deletion strains, strain wtn01, hits give low values 1.02 | S. cerevisiae strains, strain wild type, hits give low values 1.01
